Laboratory results taken from PubChem BioAssay (EPA / NIEHS).
Inconclusive results are not listed. Calls of active or inactive are those of the source. Rule for the calls, unless noted: active = hit-call score of the fitted dose curve at least 0.9, where 1 is the maximum; inconclusive = response in the unintended direction; inactive = score below 0.9.

Target: human CYP2B6, CYP2B6 (gene 1555) (UniProt P20813)
Assay: NVS_ADME_hCYP2B6: NovaScreen (NVS) CYP450-related Enzyme Activity (ADME) Assay for human CYP2B6 (AID 2283101)
Summary of the method: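 Fluorescence-based enzyme activity of recombinant human CYP2B6, measured 1 h post-dose against acetonitrile vehicle baseline. Screened at a single concentration of 10 uM in duplicate before concentration-response follow-up.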

human CYP2B6, CYP2B6 (gene 1555), sequence (P20813 whole entry, looked up): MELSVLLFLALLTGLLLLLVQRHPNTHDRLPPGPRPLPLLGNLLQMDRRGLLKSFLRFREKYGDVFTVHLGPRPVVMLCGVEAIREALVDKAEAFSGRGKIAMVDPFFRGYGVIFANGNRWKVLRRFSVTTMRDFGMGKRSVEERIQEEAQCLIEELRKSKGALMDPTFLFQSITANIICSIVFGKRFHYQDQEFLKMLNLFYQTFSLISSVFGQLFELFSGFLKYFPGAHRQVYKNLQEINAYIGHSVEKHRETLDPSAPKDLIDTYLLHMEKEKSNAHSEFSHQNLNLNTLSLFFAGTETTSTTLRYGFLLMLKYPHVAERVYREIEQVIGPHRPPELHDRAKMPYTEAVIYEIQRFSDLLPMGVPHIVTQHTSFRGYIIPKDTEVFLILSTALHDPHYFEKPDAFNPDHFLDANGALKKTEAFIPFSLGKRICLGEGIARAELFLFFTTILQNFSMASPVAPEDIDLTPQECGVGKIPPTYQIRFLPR

| SMILES | AC50 |
| --- | --- |
| CCCCOCN(C(=O)CCl)c1c(CC)cccc1CC | 8940 nM (active) |
| CCCCC(C#N)(Cn1cncn1)c1ccc(Cl)cc1 (configuration not stated) | 6490 nM (active) |
| CCOP(=S)(OCC)Oc1nc(Cl)n(C(C)C)n1 | 1000 nM (active) |
| CCOP(=O)(OCC)Oc1nc(Cl)c(Cl)cc1Cl | 8040 nM (active) |
| CCN(CC)c1nc(C)cc(OP(=S)(OC)OC)n1 | 4400 nM (active) |
| COP(=S)(OC)Oc1ccc([N+](=O)[O-])c(C)c1 | 1300 nM (active) |
| CCNP(=S)(OC)O/C(C)=C/C(=O)OC(C)C (configuration not stated) | 723 nM (active) |

Target: human CYP1A2, CYP1A2 (gene 1544) (UniProt P05177)
Sequence (P05177 whole entry, looked up): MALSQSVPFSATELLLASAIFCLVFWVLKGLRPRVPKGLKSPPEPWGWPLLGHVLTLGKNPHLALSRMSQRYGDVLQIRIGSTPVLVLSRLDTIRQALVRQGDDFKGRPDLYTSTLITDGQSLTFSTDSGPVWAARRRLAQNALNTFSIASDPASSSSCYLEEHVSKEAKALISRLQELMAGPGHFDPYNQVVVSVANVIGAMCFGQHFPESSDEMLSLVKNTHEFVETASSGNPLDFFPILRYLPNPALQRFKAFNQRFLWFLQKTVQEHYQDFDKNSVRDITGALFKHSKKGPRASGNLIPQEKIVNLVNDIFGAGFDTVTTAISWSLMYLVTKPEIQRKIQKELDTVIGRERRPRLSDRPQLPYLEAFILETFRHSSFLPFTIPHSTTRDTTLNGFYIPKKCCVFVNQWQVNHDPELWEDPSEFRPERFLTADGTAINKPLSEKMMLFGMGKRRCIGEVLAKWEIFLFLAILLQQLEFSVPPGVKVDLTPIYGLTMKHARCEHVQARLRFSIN
Assay: NVS_ADME_hCYP1A2: NovaScreen (NVS) CYP450-related Enzyme Activity (ADME) Assay for human CYP1A2 (AID 2283102);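 note: potency for inhibition since loss of fluorescence marks reduced CYP1A2 activity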
Summary of the method: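 Recombinant human CYP1A2 from insect cells, cell-free, fluorogenic substrate; read 0.5 h after dosing with loss of fluorescence signal indicating inhibition. Primary screen in duplicate at 10 uM, acetonitrile as negative control.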

| SMILES | AC50 |
| --- | --- |
| N#Cc1c[nH]cc1-c1cccc2c1OC(F)(F)O2 | 353 nM (active) |
| CCOP(=O)(OCC)Oc1nc(Cl)c(Cl)cc1Cl | 3360 nM (active) |
| CC(C)NC(=O)N1CC(=O)N(c2cc(Cl)cc(Cl)c2)C1=O | 5750 nM (active) |
| CCN(CC)c1nc(C)cc(OP(=S)(OC)OC)n1 | 1410 nM (active) |
| COP(=S)(OC)Oc1ccc([N+](=O)[O-])c(C)c1 | 516 nM (active) |
| CC(C)Oc1cccc(NC(=O)c2ccccc2C(F)(F)F)c1 | 6370 nM (active) |
| CCNP(=S)(OC)O/C(C)=C/C(=O)OC(C)C (configuration not stated) | 5760 nM (active) |

Target: Cytochrome P450 2C18 (Homo sapiens) (UniProt P33260)
Sequence (P33260 whole entry, looked up): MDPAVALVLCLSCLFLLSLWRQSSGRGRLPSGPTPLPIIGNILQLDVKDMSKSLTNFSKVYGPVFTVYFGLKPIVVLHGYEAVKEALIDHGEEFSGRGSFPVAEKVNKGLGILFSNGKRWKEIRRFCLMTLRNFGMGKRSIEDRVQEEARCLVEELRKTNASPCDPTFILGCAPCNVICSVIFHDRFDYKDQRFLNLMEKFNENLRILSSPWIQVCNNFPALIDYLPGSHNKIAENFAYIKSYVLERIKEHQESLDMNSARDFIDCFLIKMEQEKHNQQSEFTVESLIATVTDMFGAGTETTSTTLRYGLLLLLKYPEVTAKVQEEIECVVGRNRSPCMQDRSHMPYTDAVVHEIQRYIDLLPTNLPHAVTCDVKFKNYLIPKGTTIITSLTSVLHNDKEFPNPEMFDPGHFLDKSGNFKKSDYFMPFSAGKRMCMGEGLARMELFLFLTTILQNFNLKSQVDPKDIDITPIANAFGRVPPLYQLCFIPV
Assay: NVS_ADME_hCYP2C18: NovaScreen (NVS) CYP450-related Enzyme Activity (ADME) Assay for human CYP2C18 (AID 2283103; active = hit-call score of the fitted dose curve at least 0.9, where 1 is the maximum; inactive = score below 0.9)
Summary of the method: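 Cell-free recombinant human CYP2C18 with fluorogenic substrate; fluorescence intensity read 0.5 h after dosing. Single-point screen at 10 uM in duplicate, then concentration-response up to 20 uM; loss of signal fitted against acetonitrile baseline.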

| SMILES | AC50 | outcome |
| --- | --- | --- |
| CCCCOCN(C(=O)CCl)c1c(CC)cccc1CC | 6710 nM (active) |  |
| CCCCC(C#N)(Cn1cncn1)c1ccc(Cl)cc1 (configuration not stated) | 2250 nM (active) |  |
| CC1(C)CCC(=Cc2ccc(Cl)cc2)C1(O)Cn1cncn1 (configuration not stated) | 2030 nM (active) |  |
| CCOP(=O)(OCC)Oc1nc(Cl)c(Cl)cc1Cl | 6110 nM (active) |  |
| CC(C)NC(=O)N1CC(=O)N(c2cc(Cl)cc(Cl)c2)C1=O |  | inactive |
| COP(=S)(OC)Oc1ccc([N+](=O)[O-])c(C)c1 | 2310 nM (active) |  |
| CC(C)Oc1cccc(NC(=O)c2ccccc2C(F)(F)F)c1 | 2660 nM (active) |  |
| CO/N=C(/C1=NOCCO1)c1ccccc1Oc1ncnc(Oc2ccccc2Cl)c1F | 933 nM (active) |  |
| CCNP(=S)(OC)O/C(C)=C/C(=O)OC(C)C (configuration not stated) | 2630 nM (active) |  |

Target: human CYP2J2, CYP2J2 (gene 1573) (UniProt P51589)
Sequence (P51589 whole entry, looked up): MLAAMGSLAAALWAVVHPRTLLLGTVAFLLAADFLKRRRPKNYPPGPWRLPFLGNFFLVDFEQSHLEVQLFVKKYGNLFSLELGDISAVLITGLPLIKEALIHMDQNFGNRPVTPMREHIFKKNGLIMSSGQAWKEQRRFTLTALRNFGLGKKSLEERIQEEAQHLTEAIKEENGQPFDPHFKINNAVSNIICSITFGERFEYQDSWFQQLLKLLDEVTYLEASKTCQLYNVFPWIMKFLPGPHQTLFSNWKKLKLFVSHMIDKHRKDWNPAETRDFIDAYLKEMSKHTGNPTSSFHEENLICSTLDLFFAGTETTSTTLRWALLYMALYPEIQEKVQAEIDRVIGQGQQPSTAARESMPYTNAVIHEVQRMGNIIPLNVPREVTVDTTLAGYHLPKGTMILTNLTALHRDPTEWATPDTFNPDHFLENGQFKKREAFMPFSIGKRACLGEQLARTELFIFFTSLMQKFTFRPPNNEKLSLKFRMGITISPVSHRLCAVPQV
Assay: NVS_ADME_hCYP2J2: NovaScreen (NVS) CYP450-related Enzyme Activity (ADME) Assay for human CYP2J2 (AID 2283106)
Summary of the method: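 Cell-free assay of recombinant CYP2J2 with a fluorogenic substrate, read 1 h after dosing; loss of signal versus acetonitrile. Primary screen at 10 uM in duplicate, then concentration-response up to 20 uM for chemicals passing threshold (e.g., 30% inhibition).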

| SMILES | AC50 | outcome |
| --- | --- | --- |
| COCc1cnc(C2=NC(C)(C(C)C)C(=O)N2)c(C(=O)O)c1 (configuration not stated) | 3830 nM (active) |  |
| CCCCC(C#N)(Cn1cncn1)c1ccc(Cl)cc1 (configuration not stated) |  | inactive |
| COP(=S)(OC)Oc1ccc([N+](=O)[O-])c(C)c1 | 612 nM (active) |  |
| CCNP(=S)(OC)O/C(C)=C/C(=O)OC(C)C (configuration not stated) | 1330 nM (active) |  |
